For 98 molecules, inhibition results are on record in PubChem BioAssay AID2732 (Emory University Molecular Libraries Screening Center, 2010).

The whole screen tested about 220,000 compounds, of which about 8,200 (3.7%) were called active. Only a selection was taken, and actives are over-represented in it overall. Unmarked numbers belong to inactive results.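 How the source made its calls: active means compounds that reduced the stress-induced luciferase reporter signal by more than about 70% of percent inhibition (limit read from the data); inactive means the rest.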

The experiment can be described thus: blockers of ER-stress CHOP reporter expression – cell-based, unfolded protein response, luciferase reporter, primary screen (AID 2732).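 Further: 0% = tunicamycin plus vehicle and 100% = wells without tunicamycin.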 The following applies: CHO-K1 CHOP-promoter luciferase, tunicamycin-induced, 15-18 h; at 10 µM; stronger effect = higher value. On the technique in general: Reporter assays use an easily measured gene product as a stand-in for the process of interest.
In general, inhibition refers to the change of the read-out against control, counted positive when it falls. Regarding `Cc1ccc(/C=N/NC(=O)CN2CCN(Cc3ccccc3)CC2)s1`, the inhibition is 13.5%. For the molecule `Cc1cnc(NC(=O)CSc2nnc(C)s2)s1`, the inhibition was 22.4%. As for `Cc1nc(NCCN)c(C#N)c2c1COC(C)(C)C2`, the inhibition was 74.9% (active). In the case of `Nc1ccccc1SC(C[N+](=O)[O-])c1ccccc1` (stereo not drawn) it was 46.3%; in that of `COc1ccc(OC)c(C(=O)c2ccc(Cl)cc2)c1`, 9.86%; in that of `CCOC(=O)CC(=O)CSc1nc(-c2ccccc2)cc(-c2ccc(Cl)cc2)c1C#N`, -3.89%.

On to `Cc1ccc(S(=O)(=O)N2CCN(C(=O)c3cccs3)CC2)cc1`, for which the inhibition is 18.5%.

`O=C(Nc1ccc2c(c1)OCCO2)c1ccoc1`: the inhibition was 0.05%. In the case of `COc1ccc2c(c1)C(C)=CC(C)(C)N2C(=O)CNCc1ccc2c(c1)OCO2` it was 73.7% (active); in that of `Cc1nc(N)sc1N=Nc1c(C)n(C)n(-c2ccccc2)c1=O`, 4.59%.

As for `O=C(Nc1ccc(N2CCOCC2)nc1)c1c(F)cccc1F`, the inhibition is -6.02%. `C/C=C(/C)C(=O)Nc1cccc(C2=NOC3(C2)C[C@@H](C(N)=O)N(C(=O)C2(C)CC2)C3)c1` (stereo partly drawn): the inhibition was -8.38%. With `CCOc1ccccc1C1C(C(=O)OC)=CN(C)C=C1C(=O)OC`, the inhibition was 2.4%. In the case of `CCOC(=O)c1ccn(-c2nc(-c3ccco3)cc(C(F)(F)F)n2)n1` it was 7.61%. As for `COc1cc(/C=N/Nc2nc3ccccc3s2)ccc1O`, the inhibition was 3.98%. On to `CSc1n[nH]c(=S)n1N`, for which the inhibition was 0.04%.

On to `CCc1cc(CNC(=O)CC2C(=O)NCCN2Cc2ccccc2C(F)(F)F)on1` (stereo not drawn), for which the inhibition is 20.4%. In the case of `CCCc1c(C(=O)O)cnn1-c1ccc(Cl)cc1` it was -2.68%; in that of `Cc1nn(-c2ccccc2)c2sc(C(=O)N(Cc3ccco3)C(C)C(=O)NC(C)(C)C)cc12` (stereo not drawn), 80.4% (active). In the case of `CSC1=N/C(=C\c2ccc3c(c2)OCO3)C(=O)S1` it was 79.4% (active); in that of `COCCN1C(=O)N[C@@H](c2ccccc2)C(C(=O)OC)=C1C`, -1.22%; in that of `CSC1=NCCN1C(=O)Cc1cccc2ccccc12`, 13.7%. In the case of `COCCNc1nc(-c2ccccc2)nc2c1oc1ccccc12` it was 37.1%; in that of `CCOC(=O)c1ccc(S(=O)(=O)N(CCO)Cc2cc3cc(OC)c(OC)cc3[nH]c2=O)cc1`, 23.6%; in that of `Cc1ccccc1Cn1c2ccccc2c2cnn(CC(=O)NCc3ccco3)c(=O)c21`, 90.4% (active).

For the molecule `Cc1ccccc1N1CCN(Cc2nc(Cc3ccccc3F)no2)CC1`, the inhibition was -7.61%. With `CCc1ccc2nc(Nc3ncc(C(C)=O)c(C)n3)nc(C)c2c1`, the inhibition is 1.13%.

Consider `Cc1ccc(/C=N/NC(=O)COc2ccccc2-c2ccccc2)cc1`, for which the inhibition was 90.4% (active).

`O=C(Nc1ccc(Cl)cc1)/C(=C1\CCCN1)[N+](=O)[O-]`: the inhibition was -6.93%. As to `O=C(CS(=O)(=O)c1ccc(C(F)(F)F)cn1)NNC(=O)c1ccccc1`, the inhibition is 3.02%. In the case of `Cc1ccc(Cc2cnc(NC(=O)/C(C#N)=C/c3ccc(-c4cccc([N+](=O)[O-])c4)o3)s2)cc1` it was 93.4% (active); in that of `COC(=O)c1cccc(NS(C)(=O)=O)c1`, 27.4%. As to `O=C(Nc1ccccc1)O/N=C1/CCCc2occc21`, the inhibition is -8.45%. On to `CN(C)C(=S)Nc1ccc(Br)cc1Cl`, for which the inhibition is -7.26%. In the case of `CCOC(=O)C(=CNNc1ccsc1C(=O)OC)C(=O)OCC` it was 8.45%. In the case of `Cn1c(SCC(=O)N2CCOCC2)nnc1-c1ccc2ncccc2c1` it was -14.7%; in that of `N#Cc1c(C(F)(F)F)cc(-c2cccs2)nc1N1CCCCC1`, 12.1%; in that of `O=C(Cc1ccccc1)Nc1c(Cl)ccc2nsnc12`, -1.48%. Consider `Cc1ccc(S(=O)(=O)/N=C(/Nc2ccccn2)c2ccc(Cl)cc2)cc1`, for which the inhibition is 14.2%. In the case of `CCOC(=O)C1=C(C)NC(=S)NC1c1cccs1` (stereo not drawn) it was 0.7%; in that of `CCn1c2ccccc2c2cc(NC(=O)Nc3ccc([N+](=O)[O-])cc3C)ccc21`, 31.1%; in that of `CCOCCn1c(-c2ccccc2)nc2ccccc21`, 5.67%.

Turning to `Cc1cc2cc(CN(Cc3cccs3)Cc3nnnn3CC3CCCO3)c(=O)[nH]c2cc1C` (stereo not drawn), the inhibition is 20.8%. In the case of `Cc1nn(-c2ncc(C(F)(F)F)cc2Cl)c(=O)n1-c1ccccc1` it was -12.9%; in that of `C=CCn1c(-c2ccc(Cl)cc2)ccc(C#N)c1=O`, 82.2% (active); in that of `Cn1c(CSCC(=O)Nc2ccccc2)nnc1SCc1ccccc1`, -6.7%. In the case of `O=c1[nH]c(SCc2cccc(F)c2)nc2ccccc12` it was 8.81%; in that of `Cc1ccc2c(c1)C(c1ccccc1)N(C(=O)c1ccc(S(=O)(=O)N3CCOCC3)cc1)CC(=O)N2` (stereo not drawn), 18%. In the case of `COc1c(N2CCN(C(=S)Nc3ccccc3F)C(C)C2)c(F)cc2c(=O)c(C(=O)O)cn(C3CC3)c12` (stereo not drawn) it was 2.97%; in that of `COc1cc(/C=C2/C(=O)ON=C2C)ccc1OCc1cccc(F)c1`, 104% (active); in that of `O=P(O)(CN1CCCCCC1)C1Cc2ccccc2C1`, 4.35%. Regarding `CN(C)CCCN(Cc1cc2cc3c(cc2[nH]c1=O)OCCO3)C(=O)NC1CCCCC1`, the inhibition was 5.43%.

Consider `C#CCOCCOCCOCCNc1nc(N2CCN(C(=O)[C@H](CCC(=O)O)n3cc(C(N)CO)nn3)CC2)nc(N2CCN(C(=O)[C@H](CCCCN)n3cc(C(N)CC(C)C)nn3)CC2)n1` (stereo partly drawn), for which the inhibition is -22.6%. In the case of `CSc1nc2ccc(S(=O)(=O)N3CCc4ccccc43)cc2s1` it was 71% (active); in that of `S=c1[nH]nc(-c2cccs2)n1/N=C/c1cn(-c2ccccc2)nc1-c1ccc(Cl)cc1`, 57.5%; in that of `CCCCc1nc(NCc2ccccc2)c(C#N)c2c1CCCC2`, 54.3%.

On to `O=C1N/C(=C/c2cccn2-c2ccccc2)C(=O)N1c1cccc(Cl)c1`, for which the inhibition is 86.8% (active). For `CC1(C)CC(=O)C(N=Nc2c(F)cccc2F)=C(O)C1`, the inhibition is 7.79%. In the case of `O=C(Nc1nnc(SCc2ccc(Cl)cc2Cl)s1)C1COc2ccccc2O1` (stereo not drawn) it was 71.3% (active); in that of `Cc1nc(-c2ccccc2)sc1-c1nnc(C2CC2)o1`, -9.64%. In the case of `CCCCN(CCCC)CC(O)Cn1c2ccccc2c(=O)c2ccccc21` (stereo not drawn) it was 11%; in that of `COc1ccc2c(c1)C(=C(C#N)C#N)C(=O)N2CCc1ccccc1`, -16.5%. In the case of `C/C(=N/NC(=O)CN1CCN(S(=O)(=O)c2ccc(Br)cc2)CC1)c1ccncc1` it was 10.9%; in that of `Cc1cc(N2CCOCC2)nc2ccc(NC(=S)N3CCN(Cc4ccccc4)CC3)cc12`, 80.6% (active); in that of `CC(C)(C)NC(=O)NC(=O)COC(=O)C1(C)CC1(Cl)Cl` (stereo not drawn), 6.38%. As to `CCC(CC)C(=O)N1CC(=O)Nc2ccc(Br)cc2C1c1ccccc1` (stereo not drawn), the inhibition is 81.3% (active).

Take `C#CCOCCOCCOCCNc1nc(N2CCN(C(=O)[C@H](CCC(=O)O)n3cc(C(N)CO)nn3)CC2)nc(N2CCN(C(=O)[C@H](CCCCN)n3cc(C(N)[C@H](C)CC)nn3)CC2)n1` (stereo partly drawn): the inhibition is -9.04%. Consider `CC1(C)CCCC2=C1CC1C(=O)N(c3ccccc3)C(=O)C1C2` (stereo not drawn), for which the inhibition was 12%. In the case of `CC1(C)C2CCC1(C)C(OC(=O)c1ccc(O)cc1)C2` (stereo not drawn) it was 77.6% (active); in that of `CCOC(=O)c1sc(NC(=O)COc2ncnc3ccccc23)c(C(=O)OCC)c1C`, 43%; in that of `COC(=O)C1=C(N)Oc2cc(C)[nH]c(=O)c2C1c1ccc(Cl)cc1` (stereo not drawn), -8.98%. `CCCc1nc2c(c(=O)c3ccccc3n2C)c(=O)n1C1CCCCCC1`: the inhibition is 95.5% (active). With `O=S(=O)(NCCc1csc(-c2ccccc2)n1)c1cccnc1`, the inhibition was 10.5%. `O=C(Cn1cc(C(F)(F)F)ccc1=O)N/N=C/c1ccc(Cl)cc1Cl`: the inhibition is 104% (active). In the case of `Fc1ccccc1/C=N/n1c(-c2cccnc2)n[nH]c1=S` it was 6.74%; in that of `O=C(Nc1cccc2c1N(C(=O)c1ccco1)CCC2)c1ccco1`, -8%; in that of `Cc1ccccc1NC(=O)NCc1ccco1`, -12.4%. In the case of `C=CCn1c(Oc2ccc(C(=O)OC)cc2)nc2c1c(=O)n(C)c(=O)n2C` it was 3.03%; in that of `Cc1ccccc1OCC(O)CN1CCN(c2ccccn2)CC1` (stereo not drawn), 15.9%; in that of `Cc1coc2cc3oc(=O)c(CCC(=O)O)c(C)c3cc12`, -3.28%. `CCC1(C)Cc2c(sc3nc(SC)[nH]c(=O)c23)CO1` (stereo not drawn): the inhibition was 10%.

`Cc1cccc(C)c1Nc1c(-c2ccccc2O)nc2ncccn12`: the inhibition is 6.71%. In the case of `CCc1ccccc1NC(=O)/C(=C/c1ccccc1)c1ccccc1` it was 84.8% (active); in that of `COc1ccc(/C=N/NC(=O)Cn2cc(C(F)(F)F)ccc2=O)cc1`, -10.7%. In the case of `Cc1cc(N2CCN(C)CC2)nc2ccc(NC(=S)N3CCOCC3)cc12` it was 2.29%.

Regarding `Oc1[nH]c2ccc(Br)cc2c1N=Nc1nn[nH]n1`, the inhibition is -5.13%. In the case of `O=C(CNC(c1ccccc1)c1ccccc1)Nc1ccc(F)cc1` it was 23.2%. Take `C=C(C)C(=O)O[C@H]1C/C(C)=C\C(=O)/C=C(\C)[C@H](O)[C@@H]2OC(=O)C(=C)[C@@H]21`: the inhibition is 107% (active). In the case of `O=C(N/N=C/c1cccc([N+](=O)[O-])c1)c1ccncc1`, the inhibition was 5.76%.

For `C=CCNC(=O)c1ccc2c3n(nc2c1)-c1ccc(C)cc1CO3`, the inhibition was -2.7%. In the case of `O=C1COc2ccc(C(=O)COC(=O)c3cccnc3Cl)cc2N1`, the inhibition is -9.06%. Turning to `Nc1nnnn1/N=C/c1cc([N+](=O)[O-])ccc1O`, the inhibition was 6.19%. As to `C=CCSc1nc(N)cc(=O)[nH]1`, the inhibition is 14.8%.

As for `S=C(NNC(=S)NC1CC2C=CC1C2)NC1CC2C=CC1C2` (stereo not drawn), the inhibition was 9.31%.

In the case of `COc1ccc(OC)c(-n2c(-c3ccn[nH]3)n[nH]c2=S)c1`, the inhibition was 12.3%. Take `NC(N)=N/N=C/c1ccc(Cl)c([N+](=O)[O-])c1`: the inhibition is -23.8%. In the case of `CCOc1cc(/C=C(/C#N)c2ccc(Cl)cc2)cc(Cl)c1OCC(=O)O` it was 87.8% (active); in that of `CC(C)(C)c1nnc(NC(=O)C2c3ccccc3Oc3ccccc32)s1`, 45.8%.
